One assay concerns Klebsiella pneumoniae. The note with it: Concentration 20 uM; ASSAY_TEST Inhibition of Bacterial Growth; detection method Absorption (OD600); MEDIA CAMHB; plate type 384well; NBS; CORNING #3640; time 18 hr.
The subject of another assay is Candida albicans. The following applies: 20 µM.
Another assay has as its system Cryptococcus neoformans. The note with it: Concentration 20 uM; ASSAY_TEST Inhibition of Fungal Growth; detection method Resazurin; Absorption (OD600-OD570); plate type 384well; NBS; CORNING #3640. (Alamar Blue is a resazurin reagent that responds to reducing activity.)

From ChEMBL document CHEMBL4513141, “CO-ADD screening of NIH (USA) - Clinical Collection” (2021) come the findings set out here.

Results with a measured potency or affinity are listed apart.

In general, Inhibition refers to the change of the read-out against control, counted positive when it falls. As to `CN(C)CCOC(C)(c1ccccc1)c1ccccn1.O=C(O)CCC(=O)O` (stereo unspecified) [DOXYLAMINE SUCCINATE], the Inhibition in the assay on Klebsiella pneumoniae was 9.97%; with Candida albicans, 0.07%; in the assay on Cryptococcus neoformans, -8.18%.
For `O=[N+]([O-])c1cccc2cn[nH]c12` [7-NITROINDAZOLE], in that order: 13.1%, 3.19% and -0.25%.
For `CN(C)C(=O)Oc1ccc[n+](C)c1.[Br-]` [PYRIDOSTIGMINE BROMIDE], in that order: 3.02%, 1.97% and -8.97%.
As for `Cl.OC(CCN1CCCC1)(c1ccccc1)C1CCCCC1` (stereo unspecified) [PROCYCLIDINE HYDROCHLORIDE], the Inhibition is 8.43% with Klebsiella pneumoniae, 4.68% in the assay with Candida albicans and -10.03% in the assay on Cryptococcus neoformans.
The like results for `COc1ccc(-c2oc3c(CC=C(C)C)c(O[C@@H]4O[C@H](CO)[C@@H](O)[C@H](O)[C@H]4O)cc(O)c3c(=O)c2O[C@@H]2O[C@@H](C)[C@H](O)[C@@H](O)[C@H]2O)cc1` [ICARIIN] were, in that order, 1.41%, 4.36% and 0.11%.
For `CN(C)CCC(c1ccc(Cl)cc1)c1ccccn1.O=C(O)/C=C\C(=O)O` (stereo unspecified) [CHLORPHENIRAMINE MALEATE], in that order: 2.46%, 4.73% and 0.1%.
With `CC(=O)O.NCc1ccc(S(N)(=O)=O)cc1` [MAFENIDE ACETATE], the results for the Inhibition with Klebsiella pneumoniae, with Candida albicans and in the assay on Cryptococcus neoformans were 13.84%, 0.67% and -7.57%, respectively.
For `CC=CC(=O)N(CC)c1ccccc1C`, in that order: 0.87%, 0.3% and -7.28%.
The like results for `CCN(CC)CCNC(=O)c1cc(Cl)c(N)cc1OC.Cl` were, in that order, 10.19%, 3.69% and -1.39%.
The like results for `CCCCNC(=O)NS(=O)(=O)c1ccc(C)cc1` [TOLBUTAMIDE] were, in that order, 16.6%, 1.06% and 0.26%.
Turning to `CCCC(CCC)C(=O)O` [VALPROIC ACID], the Inhibition is 1.95% with Klebsiella pneumoniae, 5.05% with Candida albicans and -4.42% in the assay with Cryptococcus neoformans.
The like results for `Cc1sc(N)c(C(=O)c2cccc(C(F)(F)F)c2)c1C` were, in that order, 7%, 1.23% and -0.97%.
The like results for `C[C@@H](O)[C@H]1C(=O)N2C(C(=O)O)=C(S[C@@H]3CN[C@H](C(=O)N(C)C)C3)[C@H](C)[C@H]12` [MEROPENEM] were, in that order, 0.03%, 3.42% and 2.76%.
The like results for `Cc1nc(=O)c2cc(CN(C)c3ccc(C(=O)N[C@@H](CCC(=O)O)C(=O)O)s3)ccc2[nH]1` [RALTITREXED] were, in that order, 9.17%, 2.26% and -0.58%.
`C[C@]12C=CC(=O)C=C1CC[C@@H]1[C@@H]2[C@@H](O)C[C@@]2(C)[C@H]1CC[C@]2(O)C(=O)COC(=O)CCC(=O)[O-].[Na+]` [PREDNISOLONE SODIUM SUCCINATE]: the results for the Inhibition in the assay on Klebsiella pneumoniae, in the assay with Candida albicans and in the assay with Cryptococcus neoformans were 6.54%, -0.07% and 1.35%, respectively.
`CC(Oc1c(Cl)cccc1Cl)C1=NCCN1.Cl` (stereo unspecified) [LOFEXIDINE HYDROCHLORIDE]: the Inhibition was 6.35% in the assay with Klebsiella pneumoniae, 2.12% with Candida albicans and -0.75% in the assay on Cryptococcus neoformans.
For `COC(=O)C1=C(C)NC(C)=C(C(=O)OCCN(C)Cc2ccccc2)C1c1cccc([N+](=O)[O-])c1.Cl` (stereo unspecified) [NICARDIPINE HYDROCHLORIDE], in that order: -5.88%, 0.94% and -9.15%.
The like results for `CC(C)(C)NC(=O)[C@@H]1CN(Cc2cccnc2)CCN1C[C@@H](O)C[C@@H](Cc1ccccc1)C(=O)N[C@H]1c2ccccc2C[C@H]1O.O=S(=O)(O)O` [INDINAVIR SULFATE] were, in that order, 0.54%, 2.58% and -4.45%.
For the compound `C=CCc1ccc(O)c(-c2ccc(O)c(CC=C)c2)c1` [HONOKIOL], the Inhibition with Klebsiella pneumoniae was 7.54%; in the assay on Candida albicans, 3.92%; in the assay with Cryptococcus neoformans, 0.25%.
For `CN1C(C(=O)Nc2ccccn2)=C(O)c2ccccc2S1(=O)=O.O`, in that order: 9.7%, 7.55% and -5.24%.
The like results for `CCC(=O)O[C@]1(C(=O)CCl)[C@@H](C)C[C@H]2[C@@H]3CCC4=CC(=O)C=C[C@]4(C)[C@@]3(F)[C@@H](O)C[C@@]21C` [CLOBETASOL PROPIONATE] were, in that order, -2.85%, 0.73% and 4.34%.
The like results for `CCCNC(=O)NS(=O)(=O)c1ccc(Cl)cc1` [CHLORPROPAMIDE] were, in that order, 11.38%, 3.19% and 0%.
As for `CCCc1nc(C)c2c(O)nc(-c3cc(S(=O)(=O)N4CCN(CC)CC4)ccc3OCC)nn12.O=C(O)CC(O)(CC(=O)O)C(=O)O`, the Inhibition in the assay on Klebsiella pneumoniae was 10.86%; in the assay with Candida albicans, 4.67%; with Cryptococcus neoformans it was -15.39%.
For `CN1CCCCC1CCN1c2ccccc2Sc2ccc([S+](C)[O-])cc21.O=S(=O)(O)c1ccccc1` (stereo unspecified) [MESORIDAZINE BESYLATE], in that order: -1.64%, 4.29% and 2.61%.
As to `NS(=O)(=O)c1cc2c(cc1C(F)(F)F)NCNS2(=O)=O` [HYDROFLUMETHIAZIDE], the Inhibition in the assay on Klebsiella pneumoniae is 13.59%; in the assay on Candida albicans, -0.33%; with Cryptococcus neoformans, -2.31%.
For `NS(=O)(=O)c1cc2c(cc1Cl)NCNS2(=O)=O` [HYDROCHLOROTHIAZIDE], in that order: 14.61%, 2.05% and -7.59%.
For `CN(C)c1nc(N(C)C)nc(N(C)C)n1` [ALTRETAMINE], in that order: 4.59%, 4.65% and -7.07%.
